The list is not random: actives were taken first. Their share in the collection is about 7.8%.
sEH activator: increases human soluble epoxide hydrolase activity. P34913. purified human sEH enzymatic activity, activator screen. activation, % at 2 µM. hit rate 0.04% among 91,000; in the data active = activation above about 37%
PostGolgi yeast: growth inhibition of a yeast mutant, post-Golgi transport screen; inhibition, % at 10 µM; hit rate 0.9% among 98,000; post-Golgi transport phenotypic cell assay;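 also: yeast cells grown in 1536-well plates; yeast grown about 18 h at 30C before absorbance read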
Cav32 inh: inhibitors of human Cav3.2 T-type calcium channel; O95180; Cav3.2-expressing cells, Fluo-4 calcium fluorescence FDSS; active compounds read low; B-score at 10 µM; hit rate 4% among 100,000; AID 449739;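 active = single-dose well whose peak fluorescence ratio is a statistical outlier from its plate by either plate-standardised score or position-corrected B-score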
sEH inh: inhibitors of human soluble epoxide hydrolase; inhibition, % at 2 µM; P34913; hit rate 0.34% among 91,000; AID 707; recombinant human sEH enzymatic activity assay; in the data active = inhibition above about 80%
PostGolgi ctrl: yeast control strain growth, post-Golgi counter-screen; efflux-deficient yeast background strain, growth absorbance A615, 16 h; inhibition, % at 10 µM; hit rate 5% among 98,000
Of the large screens only hits and unclear results are named; the others gave an inactive call. Rule as the data show it, unless noted: active = inhibition above about 30%; inactive = the rest.

Cc1cccc(-c2nnc(-c3cccc(NC(=O)Cc4cccs4)c3)o2)c1	PostGolgi yeast 81
Cc1ccc(C)c2[nH]c(=O)c(CN(CCN3CCCC3)C(=O)Nc3cccc(Cl)c3)cc12	Cav32 inh -7.6
O=C(Cc1cccs1)Nc1ccc(-c2nnc(-c3ccccc3)o2)cc1	none (no result: PostGolgi yeast, PostGolgi ctrl)
O=C(CN1CCC(NC(=O)c2ccco2)CC1)Nc1cccc2ccccc12	none (no result: PostGolgi yeast, Cav32 inh, PostGolgi ctrl)
COc1ccc(NCc2n[nH]c(=O)c3ccccc23)cc1	PostGolgi ctrl 32
COC(=O)[C@@]1(Cc2ccc(OC)cc2)[C@H]2c3cc(C(=O)N4CCCC4)n(CCc4c[nH]c5ccc(O)cc45)c3C[C@H]2CN1C(=O)c1ccccc1	none (no result: sEH activator, PostGolgi yeast, sEH inh, PostGolgi ctrl)
CCNc1nc(NC(C)C)nc(OCC)n1	none
CC(C)Cn1c(=O)c2ccccc2c2ccccc2c1=O	PostGolgi ctrl 33
COCCN1C(=O)C(=O)/C(=C(/O)c2cccc(S(=O)(=O)N(C)C)c2)C12C(=O)N(C)c1ccccc12 (centres undefined)	none
Cc1ccc(S(=O)(=O)N2CCC(=O)N(CCOC(=O)Nc3ccc(F)cc3)CC2)cc1	none (no result: sEH activator, PostGolgi yeast, sEH inh, PostGolgi ctrl)
O=C(CSC1CC(=O)N(CC(c2ccccc2)c2ccccc2)C1=O)Nc1ccc(Cl)cc1 (centres undefined)	Cav32 inh -7.4, PostGolgi ctrl 41
CC1=CCC(C(=O)N/N=C/c2cccs2)C(c2ccc(F)cc2)C1 (centres undefined)	Cav32 inh -5.3, PostGolgi ctrl 45
Cc1ccccc1OCC(=O)Nc1ccccc1N1CCCCC1	none
O=C(Nc1nc2c(Cl)cccc2s1)c1ccc(Br)o1	none
COc1ccc(/C=N/n2c(-c3cccs3)n[nH]c2=S)cc1	PostGolgi ctrl 39.7
COC(=O)c1ccc(=O)c2nc3/c(=C/O)c(O)cc(=O)c3[nH]c12	none (no result: sEH activator, PostGolgi yeast, sEH inh, PostGolgi ctrl)
CCOC(=O)c1nnc(-c2ccc(C)cc2)nc1Oc1ccccc1Cl	PostGolgi ctrl 46.6 (no result: Cav32 inh)
O=C(O)c1nc(N2CCCC2)ncc1Cl	none
CC(Cc1cccs1)NC(=O)Nc1ccc(Cl)cc1 (centres undefined)	sEH inh 86.8
Cc1ccc(Cn2c(=O)c3c(nc4n3CCCN4Cc3ccccc3)n(C)c2=O)cc1	PostGolgi ctrl 38.5
O=c1cc(N2CCc3ccccc3C2)[nH]c(=O)n1Cc1ccc(F)cc1	Cav32 inh -4
CC(C)CN(CC(C)C)C(=O)Cc1coc2ccc3ccccc3c12	Cav32 inh -4.9
O=S(=O)(c1ccc(Br)cc1)N1CCN(c2ccc3nnc(-c4ccccc4)n3n2)CC1	PostGolgi ctrl 56.0
O=C(CC(=O)N1CCN(c2ccccn2)CC1)Nc1ccc2nc3n(c(=O)c2c1)CCCCC3	none (no result: Cav32 inh)
CCCn1nc(NS(C)(=O)=O)c2cc3cccc(C)c3nc21	PostGolgi ctrl 36
CCCNC(=O)COC(=O)c1ccccc1OCc1ccc(Cl)cc1	none
COC(=O)/C=C/CSC1=N/C(=C/c2ccc(-n3cncn3)cc2)C(=O)N1	none
CC#CCN1c2ccccc2[C@]23C[C@@H](C(=O)OC)N=C2NC(C(=O)OC)=C(C(=O)OC)[C@H]13	none (no result: sEH activator, PostGolgi yeast, sEH inh, PostGolgi ctrl)
COC(=O)CCCC1=CC2=C(c3ccccc3)C(=O)C(C)(OC(=O)C3CCCC3)C(=O)C2=CN1Cc1ccc(OC)cc1 (centres undefined)	none (no result: sEH activator, PostGolgi yeast, sEH inh, PostGolgi ctrl)
Cc1ccc(O)c(-c2cc(C(F)(F)C(F)F)[nH]n2)c1	none
CCCC(C)C1C(C#N)=C(N)Oc2cc(C)oc(=O)c21 (centres undefined)	none (no result: PostGolgi yeast, Cav32 inh, PostGolgi ctrl)
CCCCN(CCCC)C(=O)/C=C/c1cccc([N+](=O)[O-])c1	Cav32 inh -5.98
N#C/C(=C1\C(=O)Nc2c(Cl)cc(Cl)cc21)c1nnc2n1CCCCC2	none
Cc1ccc2nc(NC(=O)Cc3cccs3)sc2c1	Cav32 inh -3.6
CCN(CC)c1ccc(NC(=O)CN2CCN(c3nc(C)cc(C)n3)CC2)cc1	Cav32 inh -4.2 (no result: sEH activator, sEH inh)
Brc1ccc(OCCOCCOc2cccc3cccnc23)cc1	sEH activator 58 (no result: PostGolgi yeast, Cav32 inh, PostGolgi ctrl)
CCOC(=O)CSc1nnc2n(C3CCCCC3)c(=O)c3c4c(sc3n12)CCCC4	none (no result: sEH activator, sEH inh)
C=C(C)Cn1c(SCC)nc2ccccc2c1=O	PostGolgi ctrl 44
CCCCCOC(=O)Cc1c(O)c2ccccc2[nH]c1=O	none (no result: Cav32 inh)
CC(C)Cn1c(N)c(C(=O)COC(=O)CC23CC4CC(CC(C4)C2)C3)c(=O)n(C)c1=O	none
c1ccc(Cc2cc(-c3ccccc3)on2)cc1	none (no result: PostGolgi yeast, PostGolgi ctrl)
O=C(O)CC(NC(=O)COc1ccc(Cl)cc1Cl)C(=O)O (centres undefined)	none
CC(=O)c1cc(F)c(N2CCN(C(=O)COc3ccccc3F)CC2)cc1C	none (no result: PostGolgi yeast, PostGolgi ctrl)
Cc1ccc(NC(CNS(=O)(=O)c2ccc(Cl)cc2)c2ccccc2)cc1 (centres undefined)	PostGolgi ctrl 31 (no result: Cav32 inh)
Cc1ccc(Cn2c(CN(C)Cc3ccccc3)nc3c2c(=O)n(C)c(=O)n3C)cc1	Cav32 inh -5.2, PostGolgi ctrl 38
COCCCn1c(N)c(-c2nc3ccccc3n2C)c2nc3ccccc3nc21	PostGolgi ctrl 73
